# PubChem BioAssay AID1159580 (chemical genetic matrix, 2015)
# Several values for one entry are separate records, joined by “and”; a condition that tells them apart may be missing. Equal entries are not always repeated. The whole screen tested about 5,500 compounds, of which about 2,000 (36%) were called active. Roughly 18% stayed inconclusive and do not appear here. Cut-off read from the data, not from the text of the source: active = normalized growth mostly below about 0.91 (no sharp cut-off); inconclusive = no clear call, values can overlap the other calls; inactive = mostly above about 0.92. The list shows a part of the results.
# Assay: chemical genetic growth profiling, strain panel (AID 1159580);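 note: tested at 20 µM; growth read once vehicle control cultures reached saturation at 30 °C; 1 = growth at the plate median or of vehicle wells; lower values mean less growth of the strain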
# Details: S. cerevisiae deletion strains, growth OD
smiles,measurement,setting,value
CC(CCC(=O)O)[C@H]1CCC2C3CC[C@@H]4C[C@H](O)CC[C@]4(C)C3CC[C@@]21C (some centres not stated),normalized growth,"locus YAL013W, strain DEP1, stronger effect = lower value",0.831 (active)
same,normalized growth,"locus YAL021C, strain ccr4, stronger effect = lower value",0.982 (inactive)
same,normalized growth,"locus YAL026C, strain drs2, stronger effect = lower value",0.946 (inactive)
same,normalized growth,"locus YAL030W, strain snc1, stronger effect = lower value",0.989 (inactive)
same,normalized growth,"locus YBL061C, strain skt5, stronger effect = lower value",1.03 (inactive)
same,normalized growth,"locus YBR009C, strain hhf1, stronger effect = lower value",0.888 (active)
same,normalized growth,"locus YBR021W, strain FUR4, stronger effect = lower value",0.932 (inactive)
same,normalized growth,"locus YBR023C, strain chs3, stronger effect = lower value",0.924 (inactive)
same,normalized growth,"locus YBR171W, strain sec66, stronger effect = lower value",1.01 (inactive)
same,normalized growth,"locus YBR229C, strain ROT2, stronger effect = lower value",1.04 (inactive)
same,normalized growth,"locus YBR231C, strain swc5, stronger effect = lower value",0.939 (inactive)
same,normalized growth,"locus YBR279W, strain paf1, stronger effect = lower value",1.01 (inactive)
same,normalized growth,"locus YCL011C, strain gbp2, stronger effect = lower value",0.974 (inactive)
same,normalized growth,"locus YCL016C, strain dcc1, stronger effect = lower value",0.909 (active)
same,normalized growth,"locus YCL029C, strain bik1, stronger effect = lower value",0.993 (inactive)
same,normalized growth,"locus YCL061C, strain MRC1, stronger effect = lower value",0.931 (inactive)
same,normalized growth,"locus YCL069W, strain vba3, stronger effect = lower value",1 (inactive)
same,normalized growth,"locus YCR088W, strain abp1, stronger effect = lower value",0.993 (inactive)
same,normalized growth,"locus YDL005C, strain med2, stronger effect = lower value",1.01 (inactive)
same,normalized growth,"locus YDL035C, strain GPR1, stronger effect = lower value",0.528 (active)
same,normalized growth,"locus YDL040C, strain nat1, stronger effect = lower value",1.03 (inactive)
same,normalized growth,"locus YDL074C, strain BRE1, stronger effect = lower value",0.698 (active)
same,normalized growth,"locus YDL101C, strain DUN1, stronger effect = lower value",0.713 (active)
same,normalized growth,"locus YDL185W, strain tfp1, stronger effect = lower value",1.04 (inactive)
same,normalized growth,"locus YDL192W, strain arf1, stronger effect = lower value",0.856 (active)
same,normalized growth,"locus YDR001C, strain nth1, stronger effect = lower value",1.02 (inactive)
same,normalized growth,"locus YDR069C, strain doa4, stronger effect = lower value",0.947 (inactive)
same,normalized growth,"locus YDR101C, strain arx1, stronger effect = lower value",0.977 (inactive)
same,normalized growth,"locus YDR137W, strain rgp1, stronger effect = lower value",0.452 (active)
same,normalized growth,"locus YDR159W, strain sac3, stronger effect = lower value",0.925 (inactive)
same,normalized growth,"locus YDR162C, strain NBP2, stronger effect = lower value",0.208 (active)
same,normalized growth,"locus YDR195W, strain ref2",1.07 (inactive)
same,normalized growth,"locus YDR297W, strain sur2, stronger effect = lower value",1 (inactive)
same,normalized growth,"locus YDR318W, strain mcm21, stronger effect = lower value",0.951 (inactive)
same,normalized growth,"locus YDR334W, strain swr1, stronger effect = lower value",0.989 (inactive)
same,normalized growth,"locus YDR335W, strain msn5, stronger effect = lower value",0.926 (inactive)
same,normalized growth,"locus YDR388W, stronger effect = lower value",1.01 (inactive)
same,normalized growth,"locus YDR392W, strain spt3, stronger effect = lower value",0.735 (active)
same,normalized growth,"locus YDR502C, strain sam2, stronger effect = lower value",0.878 (active)
same,normalized growth,"locus YEL003W, strain gim4, stronger effect = lower value",0.94 (inactive)
same,normalized growth,"locus YEL037C, strain rad23, stronger effect = lower value",0.994 (inactive)
same,normalized growth,"locus YEL061C, strain CIN8 (second series), stronger effect = lower value",1.01 (inactive)
same,normalized growth,"locus YEL061C, strain CIN8, stronger effect = lower value",0.912 (active)
same,normalized growth,"locus YER015W, strain faa2, stronger effect = lower value",0.907 (active)
same,normalized growth,"locus YER016W, strain bim1, stronger effect = lower value",1 (inactive)
same,normalized growth,"locus YER110C, stronger effect = lower value",1.07 (inactive)
same,normalized growth,"locus YER111C, strain swi4, stronger effect = lower value",1.01 (inactive)
same,normalized growth,"locus YER155C, strain BEM2 (second series), stronger effect = lower value",1.04 (inactive)
same,normalized growth,"locus YER155C, strain BEM2, stronger effect = lower value",0.852 (active)
same,normalized growth,"locus YER167W, strain BCK2, stronger effect = lower value",0.906 (inactive)
same,normalized growth,"locus YFR010W, strain ubp6, stronger effect = lower value",0.982 (inactive)
same,normalized growth,"locus YGL078C, strain dbp3, stronger effect = lower value",0.926 (inactive)
same,normalized growth,"locus YGL086W, strain mad1, stronger effect = lower value",0.923 (active)
same,normalized growth,"locus YGL167C, strain pmr1, stronger effect = lower value",0.988 (inactive)
same,normalized growth,"locus YGL173C, strain kem1, stronger effect = lower value",0.701 (active)
same,normalized growth,"locus YGL227W, strain vid30, stronger effect = lower value",1 (inactive)
same,normalized growth,"locus YGL240W, strain doc1, stronger effect = lower value",0.89 (inactive)
same,normalized growth,"locus YGL248W, strain PDE1, stronger effect = lower value",0.827 (active)
same,normalized growth,"locus YGL253W, strain hxk2, stronger effect = lower value",0.989 (inactive)
same,normalized growth,"locus YGR078C, strain PAC10, stronger effect = lower value",0.757 (active)
same,normalized growth,"locus YGR135W, strain pre9, stronger effect = lower value",0.84 (active)
same,normalized growth,"locus YGR229C, strain SMI1, stronger effect = lower value",0.356 (active)
same,normalized growth,"locus YGR252W, strain gcn5, stronger effect = lower value",0.792 (inactive)
same,normalized growth,"locus YHR013C, strain ard1, stronger effect = lower value",1.01 (inactive)
same,normalized growth,"locus YHR027C, strain rpn1, stronger effect = lower value",0.94 (inactive)
same,normalized growth,"locus YHR030C, strain SLT2, stronger effect = lower value",0.762 (active) and 0.955 (inactive)
same,normalized growth,"locus YHR079C, strain IRE1 (second series), stronger effect = lower value",1.06 (inactive)
same,normalized growth,"locus YHR079C, strain IRE1, stronger effect = lower value",0.955 (inactive)
same,normalized growth,"locus YHR094C, strain hxt1, stronger effect = lower value",1.08 [resistant] (active)
same,normalized growth,"locus YHR129C, strain ARP1, stronger effect = lower value",0.791 (active)
same,normalized growth,"locus YHR142W, strain chs7, stronger effect = lower value",0.873 (active)
same,normalized growth,"locus YHR200W, strain rpn10, stronger effect = lower value",1.02 (inactive)
same,normalized growth,"locus YIL066C, strain RNR3, stronger effect = lower value",0.79 (active)
same,normalized growth,"locus YIL073C, strain SPO22, stronger effect = lower value",0.937 (inactive)
same,normalized growth,"locus YIL125W, strain kgd1, stronger effect = lower value",1.04 (inactive)
same,normalized growth,"locus YIR030C, strain dcg1, stronger effect = lower value",1.04 (inactive)
same,normalized growth,"locus YJL092W, strain hpr5, stronger effect = lower value",0.966 (inactive)
same,normalized growth,"locus YJL095W, strain BCK1 (second series), stronger effect = lower value",0.893 (active)
same,normalized growth,"locus YJL095W, strain BCK1, stronger effect = lower value",0.522 (active) and 0.953 (inactive)
same,normalized growth,"locus YJL115W, strain asf1, stronger effect = lower value",1.01 (inactive)
same,normalized growth,"locus YJL129C, strain trk1, stronger effect = lower value",0.914 (inactive)
same,normalized growth,"locus YJL134W, strain LCB3, stronger effect = lower value",1.04 (inactive)
same,normalized growth,"locus YJL154C, strain vps35, stronger effect = lower value",0.997 (inactive)
same,normalized growth,"locus YJL164C, strain tpk1, stronger effect = lower value",0.92 (inactive)
same,normalized growth,"locus YJL166W, strain qcr8, stronger effect = lower value",0.83 (active)
same,normalized growth,"locus YJL168C, strain set2, stronger effect = lower value",1.14 [resistant] (active)
same,normalized growth,"locus YJL187C, strain SWE1 (second series), stronger effect = lower value",0.791 (active)
